These results are taken from the supplement of paper PMC12494721.

Counter-ions that a name gives are not always drawn.

One experiment concerns Klebsiella aerogenes DSM 30053. Kind of experiment: growth (OD595) fold change vs plate DMSO controls (fold change (ratio)); higher = more growth. The conditions noted are these: incubation time: 27 h, anaerobic, 37 °C. The gist of the method:
(§1)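 Anaerobic mGAM cultures in 96-well plates were grown for 27 h at 37 °C, and absorbance was then read at 595 nm. After blank and compound background correction with 20 µM compound solutions in water, a calibration factor of 5 gave OD. Growth is the fold change relative to the median of each plate's DMSO controls. Values are means of 2 biological replicates, with fold changes above 1.5 set to NA.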
For `Cc1cc(NS(=O)(=O)c2ccc(N)cc2)nc(C)n1` [Sulfisomidine] (20 µM), the growth worked out at 1.04.
As for `O=C(O)Cc1ccccc1Nc1c(Cl)cccc1Cl` [Diclofenac sodium] (20 µM), the growth was 0.986.
Regarding `CN1CCCN=C1/C=C/c1cccs1` [Pyrantel tartrate] (20 µM), the growth was found to be 1.1.
Consider `CN(C(=O)C(Cl)Cl)c1ccc(OC(=O)c2ccco2)cc1` [Diloxanide furoate] (20 µM), for which the growth was determined as 1.01.
Consider `O=C(Oc1ccccc1)c1ccccc1O` [Phenyl salicylate] (20 µM), for which the growth amounted to 0.971.
For the molecule `CCCCC(C)(O)C/C=C/[C@H]1[C@H](O)CC(=O)[C@@H]1CCCCCCC(=O)OC` (mixture of isomers) [Misoprostol] (20 µM), the growth came to 1.03.
With `Cc1cc(C(C)(C)C)c(O)c(C)c1CC1=NCCN1` [Oxymetazoline hydrochloride] (20 µM), the growth is 0.987.
In the case of `CCN(CC)CCc1nc(-c2ccccc2)no1` [Oxolamine citrate salt] (20 µM), the growth is 0.968.
`COc1ccc2c(c1)c(CC(=O)OCC(=O)O)c(C)n2C(=O)c1ccc(Cl)cc1` [Acemetacin] (20 µM): the growth worked out at 0.985.
On the same count and under the same terms, the same measure for `Cn1cnc([N+](=O)[O-])c1Sc1ncnc2[nH]cnc12` [Azathioprine] (20 µM): 0.993; for `CCOC(=O)c1ccc(N)cc1` [Benzocaine] (20 µM): 1.08; for `COC1=C(OC)C(=O)C(CCCCCCCCCCO)=C(C)C1=O` [Idebenone] (20 µM): 1.01.
Same read-out and setting: the result for `CC(=O)NCCCS(=O)(=O)O` [Acamprosate calcium] (20 µM) reads 0.963.
Turning to `CC(C)NCC(O)COc1cccc2[nH]c3ccccc3c12` (stereo unspecified) [Carazolol] (20 µM), the growth was 0.956.
Take `CC(C(=O)O)c1ccc(N2Cc3ccccc3C2=O)cc1` (stereo unspecified) [Indoprofen] (20 µM): the growth was determined as 0.973.
On the same count and under the same terms, the same measure for `CC1(C)S[C@@H]2[C@H](NC(=O)[C@H](N)c3ccccc3)C(=O)N2[C@H]1C(=O)O` [Ampicillin trihydrate] (20 µM): 0.91; for `CCN1CCCC1CNC(=O)c1cc(S(=O)(=O)CC)c(N)cc1OC` (stereo unspecified) [Amisulpride] (20 µM): 1; for `COC(=O)Nc1nc2cc(C(=O)c3ccc(F)cc3)ccc2[nH]1` [Flubendazol] (20 µM): 1.12.
Consider `CCOc1nc2cccc(C(=O)OCc3oc(=O)oc3C)c2n1Cc1ccc(-c2ccccc2-c2noc(=O)[nH]2)cc1` [Azilsartan medoxomil] (20 µM), for which the growth was found to be 0.984.
Still for that read-out and setting: the same measure for `COc1cc(C(=O)N2CCOCC2)cc(OC)c1OC` [Trimetozine] (20 µM): 0.986.
Take `CC(C)NC[C@@H](O)COc1ccc(CC(N)=O)cc1` [(R,+) Atenolol] (20 µM): the growth was found to be 1.12.
`O=C(O)Cc1sc(-c2ccccc2)nc1-c1ccc(Cl)cc1` [Fentiazac] (20 µM): the growth was 1.06.
As for `Nc1nc(CC(=O)Nc2ccc(CCNC[C@H](O)c3ccccc3)cc2)cs1` [Mirabegron] (20 µM), the growth was determined as 1.13.
The same measure, in the same setting: the result for `NS(=O)(=O)c1cc2c(cc1Cl)NC(CC1CCCC1)NS2(=O)=O` (stereo unspecified) [Cyclopenthiazide] (20 µM) reads 0.98.
With `Cc1cc(/C=C/c2ccc3cc(N(C)C)ccc3[n+]2C)c(C)n1-c1ccccc1` [Pyrvinium pamoate] (20 µM), the growth turned out to be 0.958.
On the same count and under the same terms, the same measure for `CN1CCC(=C2c3ccccc3C=Cc3ccccc32)CC1` [Cyproheptadine hydrochloride] (20 µM): 0.98.
For `Cc1ccccc1OCC(O)CO` (stereo unspecified) [Mephenesin] (20 µM), the growth is 1.02.

The next experiment concerns Ruminococcus gnavus DSM 108212. The experiment is described as above. The following applies: incubation time: 27 h, anaerobic, 37 °C. The procedure, abridged:
as §1
For `O=C(O)c1cc(-c2ccc(F)cc2F)ccc1O` [Diflunisal] (20 µM), the growth stood at 1.22.
Regarding `Fc1ccc([C@@H]2CCNC[C@H]2COc2ccc3c(c2)OCO3)cc1` [Paroxetine hydrochloride] (20 µM), the growth turned out to be 0.929.
On the same count and under the same terms, the same measure for `CCN(CC)CCOC(=O)C1(C2CCCCC2)CCCCC1` [Dicyclomine hydrochloride] (20 µM): 0.659.
For `CN1[C@@H]2CC[C@H]1C[C@@H](OC(=O)c1c[nH]c3ccccc13)C2` [Tropisetron hydrochloride] (20 µM), the growth came out at 1.08.
On to `NC(=O)N1c2ccccc2CC(=O)c2ccccc21` [Oxcarbazepine] (20 µM), for which the growth turned out to be 1.
With `N=C(NCCCCCCNC(=N)NC(=N)Nc1ccc(Cl)cc1)NC(=N)Nc1ccc(Cl)cc1` [Chlorhexidine] (20 µM), the growth amounted to 0.0252.
On to `CC(=O)Nc1ccccc1` [Acetanilide] (20 µM), for which the growth worked out at 0.941.
Consider `Nc1nc(N)nc(-c2cc(Cl)ccc2Cl)n1` [Irsogladine maleate] (20 µM), for which the growth was 1.02.
In the case of `Cc1ccsc1C(=CCCN1CCC[C@@H](C(=O)O)C1)c1sccc1C` [Tiagabine hydrochloride] (20 µM), the growth was found to be 1.01.
For the molecule `CC(C)NCC(O)c1ccc(O)c(O)c1` (single isomer, unassigned; (-)) [(-) Isoproterenol hydrochloride] (20 µM), the growth stood at 0.899.
Take `CN(C)CCN(Cc1ccccc1)c1ccccn1` [Tripelennamine hydrochloride] (20 µM): the growth worked out at 0.946.
For the molecule `C[C@H](NCc1ccc(OCc2cccc(F)c2)cc1)C(N)=O` [Safinamide] (20 µM), the growth worked out at 1.07.
Take `Cc1cc(NS(=O)(=O)c2ccc(N)cc2)nc(C)n1` [Sulfisomidine] (20 µM): the growth was 1.03.
Same read-out and setting: the result for `O=C(O)Cc1ccccc1Nc1c(Cl)cccc1Cl` [Diclofenac sodium] (20 µM) reads 1.03.
Regarding `CN1CCCN=C1/C=C/c1cccs1` [Pyrantel tartrate] (20 µM), the growth was 1.04.
On to `CN(C(=O)C(Cl)Cl)c1ccc(OC(=O)c2ccco2)cc1` [Diloxanide furoate] (20 µM), for which the growth was 0.993.
Turning to `O=C(Oc1ccccc1)c1ccccc1O` [Phenyl salicylate] (20 µM), the growth turned out to be 1.04.
As to `CCCCC(C)(O)C/C=C/[C@H]1[C@H](O)CC(=O)[C@@H]1CCCCCCC(=O)OC` (mixture of isomers) [Misoprostol] (20 µM), the growth turned out to be 1.19.
For the molecule `Cc1cc(C(C)(C)C)c(O)c(C)c1CC1=NCCN1` [Oxymetazoline hydrochloride] (20 µM), the growth is 0.978.
For the molecule `CCN(CC)CCc1nc(-c2ccccc2)no1` [Oxolamine citrate salt] (20 µM), the growth is 1.01.
With `COc1ccc2c(c1)c(CC(=O)OCC(=O)O)c(C)n2C(=O)c1ccc(Cl)cc1` [Acemetacin] (20 µM), the growth worked out at 1.06.
Turning to `Cn1cnc([N+](=O)[O-])c1Sc1ncnc2[nH]cnc12` [Azathioprine] (20 µM), the growth came out at 1.49.
As for `CCOC(=O)c1ccc(N)cc1` [Benzocaine] (20 µM), the growth was found to be 1.02.
`COC1=C(OC)C(=O)C(CCCCCCCCCCO)=C(C)C1=O` [Idebenone] (20 µM): the growth was 0.839.
As to `CC(=O)NCCCS(=O)(=O)O` [Acamprosate calcium] (20 µM), the growth was found to be 0.795.
Same read-out and setting: the same measure for `CC(C)NCC(O)COc1cccc2[nH]c3ccccc3c12` (stereo unspecified) [Carazolol] (20 µM): 1.12; for `CC(C(=O)O)c1ccc(N2Cc3ccccc3C2=O)cc1` (stereo unspecified) [Indoprofen] (20 µM): 1.01; for `CC1(C)S[C@@H]2[C@H](NC(=O)[C@H](N)c3ccccc3)C(=O)N2[C@H]1C(=O)O` [Ampicillin trihydrate] (20 µM): 0.
For the molecule `CCN1CCCC1CNC(=O)c1cc(S(=O)(=O)CC)c(N)cc1OC` (stereo unspecified) [Amisulpride] (20 µM), the growth is 1.31.
For `COC(=O)Nc1nc2cc(C(=O)c3ccc(F)cc3)ccc2[nH]1` [Flubendazol] (20 µM), the growth was 1.04.
On to `CCOc1nc2cccc(C(=O)OCc3oc(=O)oc3C)c2n1Cc1ccc(-c2ccccc2-c2noc(=O)[nH]2)cc1` [Azilsartan medoxomil] (20 µM), for which the growth was determined as 1.1.
The same measure, in the same setting: the result for `COc1cc(C(=O)N2CCOCC2)cc(OC)c1OC` [Trimetozine] (20 µM) reads 1.05.
On to `CC(C)NC[C@@H](O)COc1ccc(CC(N)=O)cc1` [(R,+) Atenolol] (20 µM), for which the growth was determined as 1.16.
With `O=C(O)Cc1sc(-c2ccccc2)nc1-c1ccc(Cl)cc1` [Fentiazac] (20 µM), the growth amounted to 0.808.
Turning to `Nc1nc(CC(=O)Nc2ccc(CCNC[C@H](O)c3ccccc3)cc2)cs1` [Mirabegron] (20 µM), the growth is 0.987.
In the case of `NS(=O)(=O)c1cc2c(cc1Cl)NC(CC1CCCC1)NS2(=O)=O` (stereo unspecified) [Cyclopenthiazide] (20 µM), the growth was 0.993.
For the molecule `Cc1cc(/C=C/c2ccc3cc(N(C)C)ccc3[n+]2C)c(C)n1-c1ccccc1` [Pyrvinium pamoate] (20 µM), the growth came out at 0.853.
For the molecule `CN1CCC(=C2c3ccccc3C=Cc3ccccc32)CC1` [Cyproheptadine hydrochloride] (20 µM), the growth worked out at 1.15.
As to `Cc1ccccc1OCC(O)CO` (stereo unspecified) [Mephenesin] (20 µM), the growth is 0.982.
